Among all 5,500 compounds or so, about 2,000 (36%) were called active. Not shown: some 18% with an inconclusive outcome. Cut-off read from the data, not from the text of the source: active = normalized growth mostly below about 0.91 (no sharp cut-off); inconclusive = no clear call, values can overlap the other calls; inactive = mostly above about 0.92. This is one part of the list.
Experiment: chemical genetic growth profiling, strain panel (AID 1159580);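 note: tested at 20 µM; growth read once vehicle control cultures reached saturation at 30 °C; 1 = growth at the plate median or of vehicle wells; lower values mean less growth of the strain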
Settings: growth OD

Measured: normalized growth

CC(=O)NS(=O)(=O)c1ccc(N)cc1
inactive: S. cerevisiae deletion strains, locus YJR066W, strain TOR1, hits give low values 0.931 | S. cerevisiae deletion strains, locus YKL009W, strain mrt4, hits give low values 0.975 | S. cerevisiae deletion strains, locus YKL068W, hits give low values 0.989 | S. cerevisiae deletion strains, locus YKL085W, strain MDH1 (second series), hits give low values 0.982 | S. cerevisiae deletion strains, locus YKL085W, strain MDH1, hits give low values 0.982 | S. cerevisiae deletion strains, locus YKL160W, strain elf1, hits give low values 1 | S. cerevisiae deletion strains, locus YKL190W, strain CNB1, hits give low values 0.997 | S. cerevisiae deletion strains, locus YKR001C, strain vps1, hits give low values 0.975 | S. cerevisiae deletion strains, locus YKR026C, strain gcn3, hits give low values 1.01 | S. cerevisiae deletion strains, locus YKR091W, strain srl3, hits give low values 1.01 | S. cerevisiae deletion strains, locus YLL001W, strain dnm1, hits give low values 1 | S. cerevisiae deletion strains, locus YLL026W, hits give low values 1.01 | S. cerevisiae deletion strains, locus YLL041C, strain sdh2, hits give low values 1.02 | S. cerevisiae deletion strains, locus YLR027C, strain aat2, hits give low values 1.01 | S. cerevisiae deletion strains, locus YLR039C, strain RIC1, hits give low values 1 | S. cerevisiae deletion strains, locus YLR058C, strain SHM2, hits give low values 0.992 | S. cerevisiae deletion strains, locus YLR102C, strain apc9, hits give low values 0.988 | S. cerevisiae deletion strains, locus YLR113W, strain HOG1, hits give low values 0.983 | S. cerevisiae deletion strains, locus YLR221C, strain rsa3, hits give low values 1.01 | S. cerevisiae deletion strains, locus YLR258W, strain gsy2, hits give low values 1.01 | S. cerevisiae deletion strains, locus YLR262C, strain YPT6 (second series), hits give low values 1.03 | S. cerevisiae deletion strains, locus YLR262C, strain YPT6, hits give low values 1 | S. cerevisiae deletion strains, locus YLR268W, strain sec22, hits give low values 0.945 | S. cerevisiae deletion strains, locus YLR320W, strain mms22, hits give low values 1.01 | S. cerevisiae deletion strains, locus YLR330W, strain CHS5, hits give low values 0.993 | S. cerevisiae deletion strains, locus YLR342W, strain FKS1 (second series), hits give low values 0.992 | S. cerevisiae deletion strains, locus YLR342W, strain FKS1, hits give low values 1.01 | S. cerevisiae deletion strains, locus YLR357W, strain rsc2, hits give low values 1.04 | S. cerevisiae deletion strains, locus YLR370C, strain arc18, hits give low values 1.01 | S. cerevisiae deletion strains, locus YLR371W, strain rom2, hits give low values 0.98 | S. cerevisiae deletion strains, locus YLR384C, strain iki3, hits give low values 1.01 | S. cerevisiae deletion strains, locus YLR418C, strain cdc73, hits give low values 0.968 | S. cerevisiae deletion strains, locus YML016C, strain PPZ1, hits give low values 0.99 | S. cerevisiae deletion strains, locus YML032C, strain rad52, hits give low values 0.976 | S. cerevisiae deletion strains, locus YML120C, strain ndi1, hits give low values 1.01 | S. cerevisiae deletion strains, locus YML124C, strain tub3, hits give low values 0.977 | S. cerevisiae deletion strains, locus YMR058W, strain fet3, hits give low values 1.03 | S. cerevisiae deletion strains, locus YMR078C, strain ctf18, hits give low values 0.985 | S. cerevisiae deletion strains, locus YMR125W, strain sto1, hits give low values 1 | S. cerevisiae deletion strains, locus YMR129W, hits give low values 1.01 | S. cerevisiae deletion strains, locus YMR205C, strain PFK2, hits give low values 1.02 | S. cerevisiae deletion strains, locus YMR223W, strain ubp8, hits give low values 0.996 | S. cerevisiae deletion strains, locus YMR231W, strain pep5, hits give low values 1.01 | S. cerevisiae deletion strains, locus YMR307W, strain GAS1, hits give low values 0.985 | S. cerevisiae deletion strains, locus YNL067W, strain RPL9B, hits give low values 1 | S. cerevisiae deletion strains, locus YNL071W, strain lat1, hits give low values 0.999 | S. cerevisiae deletion strains, locus YNL128W, strain TEP1, hits give low values 0.978 | S. cerevisiae deletion strains, locus YNL183C, strain NPR1, hits give low values 0.951 | S. cerevisiae deletion strains, locus YNL209W, strain ssb2, hits give low values 1.03 | S. cerevisiae deletion strains, locus YNL233W, strain BNI4, hits give low values 0.993 | S. cerevisiae deletion strains, locus YNL248C, strain rpa49, hits give low values 1.03 | S. cerevisiae deletion strains, locus YNL250W, strain rad50, hits give low values 0.971 | S. cerevisiae deletion strains, locus YNL271C, strain bni1, hits give low values 0.973 | S. cerevisiae deletion strains, locus YNL298W, strain CLA4, hits give low values 0.974 | S. cerevisiae deletion strains, locus YNL307C, strain MCK1, hits give low values 0.97 | S. cerevisiae deletion strains, locus YNL322C, strain KRE1 (second series), hits give low values 0.995 | S. cerevisiae deletion strains, locus YNL322C, strain KRE1, hits give low values 0.992 | S. cerevisiae deletion strains, locus YNR049C, strain mso1, hits give low values 1.01 | S. cerevisiae deletion strains, locus YNR052C, strain pop2, hits give low values 0.977 | S. cerevisiae deletion strains, locus YOL006C, strain TOP1, hits give low values 1.02 | S. cerevisiae deletion strains, locus YOL012C, strain htz1 0.651 | S. cerevisiae deletion strains, locus YOL147C, strain pex11, hits give low values 0.985 | S. cerevisiae deletion strains, locus YOR001W, strain rrp6, hits give low values 1.02 | S. cerevisiae deletion strains, locus YOR061W, strain CKA2, hits give low values 0.989 | S. cerevisiae deletion strains, locus YOR069W, strain VPS5, hits give low values 0.984 | S. cerevisiae deletion strains, locus YOR070C, strain gyp1, hits give low values 1.02 | S. cerevisiae deletion strains, locus YOR080W, strain dia2, hits give low values 1.01 | S. cerevisiae deletion strains, locus YOR083W, strain WHI5, hits give low values 1 | S. cerevisiae deletion strains, locus YOR106W, strain vam3, hits give low values 1.02 | S. cerevisiae deletion strains, locus YOR136W, strain idh2, hits give low values 0.996 | S. cerevisiae deletion strains, locus YOR144C, strain elg1, hits give low values 0.987 | S. cerevisiae deletion strains, locus YOR184W, strain ser1, hits give low values 0.989 | S. cerevisiae deletion strains, locus YOR231W, strain MKK1, hits give low values 0.997 | S. cerevisiae deletion strains, locus YOR265W, strain rbl2, hits give low values 1.01 | S. cerevisiae deletion strains, locus YOR270C, strain vph1, hits give low values 1.04 | S. cerevisiae deletion strains, locus YOR290C, strain snf2, hits give low values 1 | S. cerevisiae deletion strains, locus YOR316C, strain cot1, hits give low values 0.982 | S. cerevisiae deletion strains, locus YPL051W, strain arl3, hits give low values 1.02 | S. cerevisiae deletion strains, locus YPL078C, strain atp4, hits give low values 1.01 | S. cerevisiae deletion strains, locus YPL106C, strain sse1, hits give low values 1.01 | S. cerevisiae deletion strains, locus YPL240C, strain hsp82, hits give low values 1.02 | S. cerevisiae deletion strains, locus YPL241C, strain CIN2, hits give low values 0.995 | S. cerevisiae deletion strains, locus YPL256C, strain CLN2, hits give low values 1 | S. cerevisiae deletion strains, locus YPR119W, strain clb2, hits give low values 0.995 | S. cerevisiae deletion strains, locus YPR141C, strain kar3, hits give low values 0.981 | S. cerevisiae deletion strains, locus YPR163C, strain tif3, hits give low values 0.982 | S. cerevisiae deletion strains, locus YPR167C, strain met16, hits give low values 0.982 | S. cerevisiae deletion strains, strain wtn01, hits give low values 0.969 | S. cerevisiae strains, strain wild type, hits give low values 1

— PubChem BioAssay AID1159580 (chemical genetic matrix, 2015)
